Data taken from PubChem BioAssay AID1578 (Sanford-Burnham Center for Chemical Genomics, 2009).
About 3,000 (1%) of roughly 290,000 compounds were called active. The entries come from a sample that favours actives as a whole. Unmarked numbers belong to inactive results. Rule as the data show it: active = inhibition mostly above about 36% (no sharp cut-off); inactive = mostly below about 34%.

Assay: NOD1 signaling inhibitors, primary screen, cell-based, luminescence, uHTS (AID 1578);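 also: HEK-293T reporter cells stimulated with the NOD1 agonist gamma-tri-DAP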
Conditions: NOD1-driven NF-kB luciferase reporter cells, at 4 µM, active compounds read high

| SMILES | inhibition |
| --- | --- |
| CCOc1ccccc1NC(=O)c1sc2ncn(CC(=O)N3CCOCC3)c(=O)c2c1C | 1.5% |
| O=C1CC(c2ccccc2)=NN1c1nc(-c2ccccc2)cs1 | 65.7% (active) |
| COc1ccc(-c2nc(-c3ccccn3)no2)cc1 | 99% (active) |
| CCN(CC)S(=O)(=O)c1cccc(NC(=O)c2cncc(Br)c2)c1 | -54.6% |
| COc1cccc(NC(=O)Cc2ccc3ccccc3c2)c1 | 15.2% |
| c1ccc(Nc2nc(-c3cccs3)cs2)nc1 | -50.9% |
| COc1ccc(O)c(-c2[nH]ncc2C(=O)c2cccc(C)c2)c1 | -6.8% |
| Cc1cc(C)c2c(C)nn(-c3ccccc3)c2n1 | -3.5% |
| CC1(c2cccc([N+](=O)[O-])c2)CC(C)(C)N(C(=O)c2ccccc2)c2ccccc21 (stereo not drawn) | 82.6% (active) |
| CCn1cc(C(=O)NCc2ccc3c(c2)OCO3)c(=O)c2cc(F)c(N3CCN(C(=O)c4ccco4)CC3)cc21 | 82.7% (active) |
| Cc1ccc2nc3sc(C(=O)Nc4ccc(N5CCOCC5)cc4)c(N)c3cc2c1 | -21.9% |
| Cc1cccc(Nc2n[nH]c(C)c2[N+](=O)[O-])c1 | -36.2% |
| Cc1ccc(NC(=O)Cn2ncc3c([nH]c4ccccc43)c2=O)cc1Cl | 1.5% |
| CCN(CC(=O)Nc1c(F)cccc1F)C(=O)c1n[nH]c2ccccc12 | -21.6% |
| Cc1ccc(NC(=O)CN(C)C(=O)/C=C/c2cccc(F)c2)cc1 | -1.6% |
| O=C1c2ccccc2NC(c2ccccc2F)N1NS(=O)(=O)c1ccccc1 (stereo not drawn) | -13% |
| O=C1CCCCC(=O)N(c2ccccc2)c2ccccc21 | 7.2% |
| CCC(CCC(=O)Nc1nncs1)C(=O)O (stereo not drawn) | 0.6% |
| Cn1c(O)c(C=Nc2ccc(N3CCOCC3)cc2)c(=O)n(C)c1=S | -14.6% |
| COc1ccc(S(=O)(=O)N2CCc3ccccc32)cc1C(=O)OCC(=O)c1c(N)n(C)c(=O)n(C)c1=O | -11.1% |
| CC(C)(CO)N=Cc1c(O)[nH]c2ccccc12 | -14.8% |
| CC1(C)Cc2nc(N)c(=O)sc2C1 | 5.3% |
| CCc1c(C)c(C#N)c2[nH]c3ccccc3n2c1=S | 1.4% |
| Clc1ccc(C2=NN(c3ccccc3)C(c3ccco3)C2)cc1 (stereo not drawn) | -9.1% |
| O=C(Nc1cc2ccccc2oc1=O)c1ccccc1 | 22.4% |

| SMILES | inhibition |
| --- | --- |
| O=C(Nc1nc2c(F)cc(F)cc2s1)c1ccco1 | -3.5% |
| C(=N\Nc1nc2ccccc2[nH]1)/c1ccc2c(c1)OCCO2 | -1.4% |
| O=C(NNC1=NCCC1)c1ccc(Br)cc1 | 6.7% |
| CNc1ccc(/C=C2\COc3ccccc3C2=O)cc1[N+](=O)[O-] | -7.1% |
| COc1cc(C=C(c2nc3ccccc3s2)c2nc3ccccc3s2)ccc1O | 7.4% |
| CCOC(=O)N1CCN(C(=O)C2CCN(Cc3ccc(O)c(OCC)c3)CC2)CC1 | -15.5% |
| COc1ccc(-c2c(C#N)c(N)nc(Sc3ccc(Cl)cc3)c2C#N)cc1 | -0.6% |
| COc1ccccc1/C=C/c1ccc2cccc(O)c2n1 | -8.4% |
| O=C(NCCc1ccco1)C(=O)NCC1OCCCN1S(=O)(=O)c1ccc(F)cc1 (stereo not drawn) | 10.4% |
| CCCCOc1ccc(/C=C/C(=O)Nc2ccc([N+](=O)[O-])cc2C)cc1 | -22.5% |
| Cc1cccc(-c2noc(-c3ccc4c(c3)OCO4)n2)c1 | -27.9% |
| O=C(O)CCCn1cc(NC(=O)c2c(F)cccc2F)cn1 | -50.2% |
| COc1ccccc1/C(O)=C(\C#N)c1nc2ccccc2[nH]1 | 5.5% |
| O=c1cc(C(Cl)(Cl)Cl)oc2c1ccc1ccccc12 | 82.3% (active) |
| COc1ccc(C(=O)N(Cc2ccco2)Cc2cccs2)c(O)c1 | 29.1% |
| Cc1cc(Cl)ccc1NC(=S)NC1CCCC1 | 24% |
| COc1cc(NC(C)=O)ccc1-c1cc2ccccc2oc1=O | 34.7% |
| O=C(O)CSCC(=O)NCc1csc2ccc(Cl)cc12 | 0.3% |
| Brc1ccc(/C=N/Nc2ccc3ccccc3n2)cc1 | -39.3% |
| CNC(=O)CSc1nc2cc(S(=O)(=O)Nc3ccc(OC)cc3)ccc2o1 | -1.2% |
| c1csc(-c2nc(N3CCOCC3)c3ccccc3n2)c1 | -9.5% |
| CNC(=S)N/N=C1\C(=O)c2cccc3cccc1c23 | 98.1% (active) |
| Cc1nonc1NC(=O)CSc1ccccn1 | 4% |
| CNC(=S)N/N=C/c1cc(Br)cc(Br)c1O | 73.9% (active) |
| COc1ccc2c(C)nc(Nc3nc(C)c(C)c(=O)[nH]3)nc2c1 | 80.7% (active) |

| SMILES | inhibition |
| --- | --- |
| N#CC(c1nc2ccccc2nc1OCCO)S(=O)(=O)c1ccccc1 (stereo not drawn) | -3.6% |
| Cc1nn(-c2ccccc2)c2c1P(=O)(O)/C(=C1\N(C)c3ccccc3C1(C)C)C=N2 | -9% |
| C/C(=N\NC(=O)c1cccc(Br)c1)c1cccc(NC(=O)c2ccc(C)o2)c1 | -55.5% |
| Nc1ccccc1Nc1ccccc1 | 48.8% |
| CCOc1cccc(C(=O)Nc2ccc(S(=O)(=O)Nc3cc(C)on3)cc2)c1 | -2% |
| c1ccc(-c2nnsc2Sc2ccccn2)cc1 | -52.7% |
| COc1ccc(CCNC(=O)c2ccc(-c3ccc([N+](=O)[O-])cc3Cl)o2)cc1 | 4.2% |
| Cn1ncc(N2CCN(C(=O)c3ccc(Cl)cc3)CC2)c(Cl)c1=O | -21.9% |
| O=C(NCCc1ccccc1)C1(S(=O)(=O)c2ccc(Cl)cc2)CC1 | 7.4% |
| Cc1ccsc1C(=O)NNC(=O)C1C2C=CC(C2)C1C(=O)O (stereo not drawn) | 72.2% (active) |
| NC(=O)C1CCN(c2nc(C3CC3)nc3c2nnn3Cc2ccccc2Cl)CC1 | 10.7% |
| CC(C)Cc1nnc(NC(=O)CCC(=O)NC2CCCc3ccccc32)s1 (stereo not drawn) | -25.2% |
| Cc1ccccc1C1C(=O)c2ccccc2C1=O | -39.1% |
| CCn1c2ccccc2c2nnc(SCCCn3c(=O)[nH]c4ccccc43)nc21 | -22.4% |
| COc1ccccc1C(=O)Nc1ccc2c(c1)CCCN2C(=O)c1cccs1 | -18.3% |
| O=C(Nc1ccccc1C(F)(F)F)N1CCCCCC1 | -17.1% |
| CCCCC(=O)N/N=C/c1ccc(Sc2cccc3cccnc23)o1 | -12.8% |
| O=C(COC(=O)c1ccc[nH]c1=O)NCCc1ccc(Cl)cc1Cl | -4.3% |
| COCCN=C1NN=C(c2cc(C)n(CC3CCCO3)c2C)CS1 (stereo not drawn) | 9.1% |
| COc1ccc(-c2csc(/C(C#N)=C\c3ccc(O)c([N+](=O)[O-])c3)n2)cc1OC | 78.3% (active) |
| C/C(=N\NC(=O)c1ccccn1)c1ccc(C(=O)O)s1 | 6.8% |
| C=CCOc1ccccc1C(=O)/C=C1/C(=O)Nc2ccccc21 | 37.3% (active) |
| CCc1c(C)c(C#N)c2nc3ccccc3n2c1N(C)C | 2% |
| O=C(Nc1ccc(F)cc1)Nc1cc(OCC(F)(F)F)cc(OCC(F)(F)F)c1 | 84.5% (active) |
| COc1ccccc1CNC(=O)c1cc(C(=O)CC(C)C)c[nH]1 | -11% |

| SMILES | inhibition |
| --- | --- |
| CCOc1ccc(C(C)NC(=S)NCc2ccc(F)cc2)cc1 (stereo not drawn) | 8.6% |
| N#C/C(=C(/O)c1cc2ccccc2o1)c1nc2ccccc2s1 | 65.8% (active) |
| Cc1cccc(COCC(CC(C)C)N2CCN(C(=O)c3ccc(C(C)(C)C)cc3)CCC2=O)c1 (stereo not drawn) | 77% (active) |
| Nc1nc2c(s1)CCc1ccccc1-2 | -11.8% |
| CCCCc1nn2c(N)c(/C=C3\C=Nc4ccccc43)c(=O)nc2s1 | 79.1% (active) |
| COc1ccccc1NC(=O)Cn1cnc2c(nc3n2CCCCC3)c1=O | -24.1% |
| Cc1ccc(C(=O)NCCCNC(=O)c2ccc(Cl)cc2)cn1 | -10.8% |
| CC(C)N(C(=O)CO/N=C/c1cccc([N+](=O)[O-])c1)C(C)C | -4.4% |
| Cc1cccc(NC(=S)N/N=C/c2cccn2Cc2ccc(F)cc2)c1 | 23.3% |
| CSc1ccc(NC(=O)Nc2cccn(Cc3ccccc3F)c2=O)cc1 | 89.6% (active) |
| O=C(CN1C(=O)C2CC=CCC2C1=O)NC1CCCCC1 (stereo not drawn) | -35.5% |
| C(=N\Nc1nc2ccccc2[nH]1)/c1ccc2ncccc2c1 | 18.6% |
| O=C(/C=C\Nc1ccccn1)c1ccccc1 | -49.1% |
| Cc1cc(C)c2c(N)c(C(=O)NN)sc2n1 | -9.3% |
| CCCCCCCN1C2=NCCN2c2ccccc21 | 35.9% (active) |
| CCCC(O)(CCC)C(=O)NN(C(=O)CCl)c1ccccc1 | -30.8% |
| Cc1ccc(NC(=S)N=Nc2c(O)[nH]c3ccccc23)cc1 | 50.7% (active) |
| COc1cc(CN2CCCN(C)CC2)cc([N+](=O)[O-])c1O | -23.1% |
| COc1ccc(C(=O)c2no[n+]([O-])c2C(=O)c2ccc(OC)cc2)cc1 | 6.8% |
| O=C(CCl)N(c1ccccc1)C1CCCCC1 | 34.4% |
| CCC(C)C(NC(=O)CCC(=O)OCC(=O)[C@@]1(O)CCC2[C@@H]3CCC4=CC(=O)C=C[C@]4(C)C3[C@@H](O)C[C@@]21C)C(=O)O (stereo partly drawn) | -4.9% |
| Cc1cccc(N2CCCn3c2nc2c3c(=O)n(CCN3CCOCC3)c(=O)n2C)c1 | 17.7% |
| Cc1ccc(NC(=O)CCCc2nc3ccccc3s2)c(O)c1 | -33.8% |
